Compound activity as filed in PubChem.
DRD3 agonist = D3 dopamine receptor (human) agonism. P35462. D3R DiscoveRx beta-arrestin cells, luminescence, 90 min. max activation, %. actives 0.58% (n = 410,000). AID 652048; in the data active = max activation above about 30%
Target sequence (P35462 whole entry, looked up): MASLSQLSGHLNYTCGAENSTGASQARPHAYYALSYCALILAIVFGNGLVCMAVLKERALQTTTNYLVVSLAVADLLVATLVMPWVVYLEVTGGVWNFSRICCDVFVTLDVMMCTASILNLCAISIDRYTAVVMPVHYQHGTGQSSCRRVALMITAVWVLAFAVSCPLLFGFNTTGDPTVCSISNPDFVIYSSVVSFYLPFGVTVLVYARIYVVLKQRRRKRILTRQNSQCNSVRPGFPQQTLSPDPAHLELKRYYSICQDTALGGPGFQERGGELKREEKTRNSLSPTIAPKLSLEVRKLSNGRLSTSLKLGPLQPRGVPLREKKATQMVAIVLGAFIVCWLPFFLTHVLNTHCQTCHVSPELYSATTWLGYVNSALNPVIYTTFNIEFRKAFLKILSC
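Agonist mode: compounds and dopamine controls were applied to plated cells for 90 min at 37 degrees C after an overnight attachment at 1500 cells/well. Luminescent read-out followed 30 - 60 minutes at room temperature with DiscoveRx detection reagent.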
D1 agonist = agonists of human D1 dopamine receptor | HEK293 T-REx D1 cells, calcium flux, agonist mode | activation, % at 2 µM | actives 1% (n = 360,000) | AID 504660; in the data active = activation above about 30%
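Inducible HEK293 T-REx D1 cells, force-coupled to calcium signalling, were plated at 4000 cells/well with tetracycline and held overnight at 30 C. After no-wash calcium dye loading, compound-evoked calcium rise over 180 s flagged agonists.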
D1 antagonist = human D1 dopamine receptor antagonism | HEK293 TREx D1 cells, calcium flux, dopamine EC80; stronger effect = lower value | activity change, negative = inhibition, % at 10 µM | actives 3.2% (n = 360,000) | P21728; in the data active = activity change below about -30%
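HEK293 T-REx cells expressing inducible, force-coupled D1 receptor; no-wash Ca dye, 30–90 min RT. Cmpd → 180 s read at 1 Hz → EC80 DA → 180 s read.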
D1 potentiator = human D1 dopamine receptor positive modulation | AID 504651 | P21728 | potentiation, % at 10 µM | actives 0.036% (n = 360,000) | HEK293 TREx D1 cells, calcium flux, dopamine EC20 potentiation; in the data active = potentiation above about 30%
D3 antag = blocks the human D3 dopamine receptor; D3R cells, DiscoveRx beta-arrestin luminescence, antagonist mode; stronger effect = lower value; max response, negative = inhibition, %; actives 2.5% (n = 360,000); AID 652054; in the data active = max response below about -50%; inconclusive = no clear call, values can overlap the other calls
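Cells expressing the human receptor were seeded at 1500 cells/well, incubated overnight at 37 degrees C in 5% CO2, then exposed to library compounds with dopamine controls for 90 minutes at 37 degrees C before luminescent detection.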
Of the large screens only hits and unclear results are named; the others gave an inactive call. The list is not random: actives were taken first. Their share in the collection is about 6%.

Cc1ccc(N2CCN(CCc3nc4cc(NS(C)(=O)=O)ccc4n3C)CC2)cc1	none
COc1ccc(C(=O)N/C(=C/c2cccs2)C(=O)N2CCN(C)CC2)cc1	none (no result: D1 agonist, D1 antagonist, D1 potentiator)
c1ccc(N2CCN(c3ncnc4c3oc3ccccc34)CC2)cc1	DRD3 agonist 35.8
CCN(CC)c1ccc(C=Nc2cccc(S(=O)(=O)N3CCOCC3)c2)c(O)c1	none (no result: D1 agonist, D1 antagonist, D1 potentiator)
Cc1ccc(S(=O)(=O)N2CCN(C(=O)CCCOc3cccc(C)c3)CC2)cc1	D1 antagonist -39
C=C(CCC(=O)c1ccccc1)C(=O)c1ccccc1	D3 antag -54
CCOc1nc(NCCc2ccc(OC)c(OC)c2)nc(NC(C)(C)CO)n1	D3 antag -62 (no result: D1 agonist, D1 antagonist, D1 potentiator)
O=[N+]([O-])c1ccc(N/N=C/c2sc(N3CCOCC3)nc2-c2ccccc2)c(S(=O)(=O)Nc2ccccc2Cl)c1	D1 agonist 79.3, D1 antagonist -34.4, D3 antag -52.5
CCOc1ccc(C(Nc2cccnc2)c2cc(Cl)c3cccnc3c2O)cc1 (configuration not stated)	D3 antag -58.1
Cc1ccc(C(C)C)cc1NC(=O)Nc1ccc([N+](=O)[O-])cc1	D1 antagonist -49
CCOC(=O)c1cnc2ccc(OC)cc2c1Nc1ccc2c(c1)OCCO2	D3 antag -70
CN(CC(=O)NCc1ccc(F)cc1)CC(=O)Nc1ccc(Cl)c(C(F)(F)F)c1	D1 antagonist -33
Cc1cccc2sc(N(CCCN(C)C)C(=O)CCc3ccccc3)nc12	none
Cc1ccccc1NC(=O)Cn1nc(C(F)(F)F)cc1C1CC1	none
Cc1cc(C)nc(N/N=C/c2cccc(Cl)c2)n1	none
C/C(CC(=O)Nc1cccnc1)=N\NC(=O)c1ccc([N+](=O)[O-])c(Cl)c1	none
Nc1c(C(=O)NCc2ccccc2)nnn1Cc1ccccc1	none (no result: D1 potentiator)
N#C/C(=C\c1ccc(O)cc1)c1nc2ccccc2o1	none
Cc1cc(Br)ccc1NC(=O)CN(C)C(=O)c1ccc(-n2cncn2)c([N+](=O)[O-])c1	D1 antagonist -40.7 (no result: D1 potentiator)
Cn1c(SCC(=O)Nc2ncc(C(F)(F)F)cc2Cl)nnc1-c1ccc(Cl)cc1	none
COc1ccc(C(=O)/C=C/Sc2nc3ccccc3o2)cc1	D3 antag -105
Cc1cccc(NC(=O)CSc2nnc3ccc(-c4ccccn4)nn23)c1	none
O=C(O)c1cccc(NC2=C(Cl)C(=O)c3ccccc3C2=O)c1	D3 antag -90
O=C(Nc1ncc(Cc2ccccc2)s1)C1CCCO1 (configuration not stated)	none
COc1ccc(C(=O)N2CCCCC2c2cc(C(=O)NCc3ccccc3)no2)cc1 (configuration not stated)	none (no result: D1 agonist, D1 antagonist, D1 potentiator)
COc1ccc(C)cc1Nc1n[n+](-c2ccccc2)c(-c2c(Cl)cccc2Cl)s1	D1 agonist 32.4, D3 antag -87.4
Cc1onc(-c2ccccc2)c1C(=O)OCC(=O)Nc1ccc(C#N)cc1	D1 antagonist -31.5
CCC(=O)NC(c1ccc(C)cc1)c1cc(Cl)c2cccnc2c1O (configuration not stated)	none (no result: DRD3 agonist, D3 antag)
Cc1ccc(C(=O)Nc2ccc(SC(F)F)cc2)s1	D1 antagonist -34
Cc1c(C(=O)NCC(c2ccco2)N2CCCC2)sc2ccccc12 (configuration not stated)	D3 antag -64 (no result: D1 agonist, D1 antagonist, D1 potentiator)
Cc1cc(=O)n(C(C)C(=O)NCc2ccccc2Cl)c2c1c(C)nn2-c1ccccc1 (configuration not stated)	none (no result: D3 antag)
N#Cc1c(N)nc(SCC(=O)NC2CCCCC2)c(C#N)c1-c1ccc(Cl)cc1	DRD3 agonist 46
Cc1[nH]c2ccccc2c1SCC(=O)N1CCN(c2ccccc2)CC1	D1 antagonist -43
Cc1ccc(OCCCC(=O)N2CCN(S(=O)(=O)c3cccc(F)c3)CC2)cc1	D1 antagonist -33
O=C1C(Cl)=C(NCCc2ccccc2)C(=O)c2ccccc21	D3 antag -71 (no result: D1 agonist, D1 antagonist, D1 potentiator)
O=S(=O)(Nc1cccc(C(F)(F)F)c1)c1ccc(NS(=O)(=O)c2ccc3c(c2)OCCO3)cc1	none (no result: D3 antag)
C=C(C)Cn1c2ccc(NC(=O)NCc3ccc(F)cc3)cc2c(=O)n1C	none (no result: D1 agonist, D1 antagonist, D1 potentiator)
